According to article PMC5540273 (PLoS ONE, 2017):

These molecules were tested on TAOK1. Conditions: concentration: 1 μM, replicates: in singlicate; n = 1.
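Note: KINOMEscan kinase panel screen.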

Q: `c1ccc(-c2cnc3nccnn23)cc1` [AH20685] was tested. Which “%Inh” value did it give?
A: 0%

Q: `C[C@@H](Oc1cc(-n2cnc3cc(-c4ccnc(NCCS(C)(=O)=O)c4)ccc32)sc1C(N)=O)c1ccccc1Cl` [GSK907232] was tested. Which “%Inh” value did it give?
A: 0%

Q: `COc1cc(Nc2ncc3c(C)nc(-c4cc5ccccc5[nH]4)n3n2)cc(OC)c1OC` [GW869516] was tested. Which “%Inh” value did it give?
A: 0%

Q: Which “%Inh” value does the source give for `Cl.c1ccc(-c2ccc3c(Nc4ccc5[nH]ncc5c4)ccnc3c2)nc1` [GW440137] here?
A: 0%

Q: With `Cl.c1ccc(-c2ccc3c(Nc4ccc5[nH]ccc5c4)ccnc3c2)nc1` [GW440138] as the molecule, how does the “%Inh” value read?
A: 0%

Q: How did the “%Inh” value turn out when `Cl.NC(=O)c1cccc(Nc2nccc(Nc3ccc(Oc4c(Cl)cccc4Cl)c(Cl)c3)n2)c1` [GW659009] was run?
A: 9%

Q: With `O=C(Nc1ccccc1F)NC1CCN(c2ccnc(Nc3ccc(F)cc3)n2)CC1` [GSK1379800] as the molecule, how does the “%Inh” value read?
A: 0%

Q: With `COc1ccc(-c2coc3ccc(-c4nnc(SCc5ccc(OC)c(C(F)(F)F)c5)o4)cc23)cc1` as the molecule, how does the “%Inh” value read?
A: 0%

Q: `Clc1ccc(-c2nn3ncccc3c2-c2ccnc(Nc3ccc4c(c3)OCCO4)n2)cc1` [GW829116] was tested. Which “%Inh” value did it give?
A: 0%

Q: For `CC(C)c1nc(-c2cccc(NS(=O)(=O)c3c(F)cccc3F)c2F)c(-c2ccnc(Nc3ccc(N4CCOCC4)nc3)n2)s1` [GSK2008607], which “%Inh” value is on record?
A: 10%

Q: `C[C@@H]1CC[C@@H](C(=O)Nc2ccccc2)CN1c1cc(-c2ccc3c(N)n[nH]c3c2)nc(N)n1` [GSK2286062] was tested. Which “%Inh” value did it give?
A: 0%

Q: For `COc1ccc(CNC(=O)NC2CCN(c3ccnc(Nc4ccc(F)cc4)n3)CC2)cc1` [GSK1379788], which “%Inh” value is on record?
A: 0%

What follows are molecules tested on TAOK2. Conditions: concentration: 1 μM, replicates: in singlicate; n = 1.

Q: How did the “%Inh” value turn out when `c1ccc(Oc2ccc(Nc3ccnc4cc(-c5ccc(CNCCN6CCOCC6)o5)ccc34)cc2)nc1` [GW567145] was run?
A: 0%

Q: How did the “%Inh” value turn out when `Cn1cc(-c2[nH]c3cc(NC(=O)[C@H](N)C4CCCCC4)cc4c3c2C=NNC4=O)cn1` was run?
A: 0%

Q: For `O=C(Nc1cccc(-c2nn3ccccc3c2-c2ccnc(Nc3cccc(F)c3)n2)c1)c1c(F)ccc(F)c1Cl` [GSK357952], which “%Inh” value is on record?
A: 0%

Q: With `Cc1ccc(C)c(NC(=O)NC2CCN(c3ccnc(Nc4ccc(F)cc4)n3)C2)c1` (stereo not drawn) [GSK1379720] as the molecule, how does the “%Inh” value read?
A: 0%

Q: With `O=C(Nc1n[nH]c2cc(-c3ccoc3)ccc12)C1CC1` [SB-738481] as the molecule, how does the “%Inh” value read?
A: 27%

Q: Which “%Inh” value does the source give for `COc1cccc(C(=O)Nc2cccc(Oc3ccc4nc(NC(=O)C5CC5)cn4n3)c2)c1` here?
A: 58%

Q: For `Cc1ccc(S(=O)(=O)Nc2ccc(Nc3nccc(Nc4cccc5[nH]ncc45)n3)cc2)cc1` [GSK581271], which “%Inh” value is on record?
A: 0%

Q: How did the “%Inh” value turn out when `CN(C)Cc1ccc(-c2ccc3c(Nc4ccc(Oc5ccccn5)cc4)ccnc3c2)o1` [GW567148] was run?
A: 0%

Q: For `Nc1ncc(-c2ccc3nccc(-c4ccncc4)c3c2)cc1S(=O)(=O)N1CCOCC1` [GSK1627798], which “%Inh” value is on record?
A: 0%

Q: `CC(=O)Nc1nc2cnc(Nc3cc(NC(=O)c4cccc(C5(C#N)CC5)c4Cl)ccc3C)nc2s1` was tested. Which “%Inh” value did it give?
A: 0%

Q: For `Cl.Cl.NCC(NC(=O)c1cc(-c2ccccc2)c(-c2ccnc3[nH]ccc23)s1)c1ccccc1` (stereo not drawn) [GSK1321561], which “%Inh” value is on record?
A: 0%

Q: `COc1cccc(C2=C(Nc3ccc(Cl)c(C(=O)O)c3)C(=O)NC2=O)c1` [SB-390769] was tested. Which “%Inh” value did it give?
A: 100%

Q: For `O=c1[nH]cc(-c2ccc(N3CCOCC3)cc2)c2sc(-c3cn[nH]c3)cc12` [GSK2276055], which “%Inh” value is on record?
A: 5%

Q: How did the “%Inh” value turn out when `Cn1cc(-c2ccc3c(c2)CCN3C(=O)Cc2cccc(F)c2)c2c(N)ncnc21` [GSK2603358] was run?
A: 0%

Q: `CN1CCN(CCCNc2nccc(-c3c(-c4ccc(F)cc4)nn4cc(C(F)(F)F)ccc34)n2)CC1` [GW621581] was tested. Which “%Inh” value did it give?
A: 0%

Q: How did the “%Inh” value turn out when `Cc1ccc(C(=O)Nc2ccc(Nc3ccnc4cc(-c5nccs5)ccc34)cc2O)cc1.Cl` [GW494702] was run?
A: 0%

Q: How did the “%Inh” value turn out when `CC(C)(C)c1ccc2nccc(Nc3cccc(O)c3)c2c1` [GW856795] was run?
A: 0%

Q: Which “%Inh” value does the source give for `Nc1n[nH]c2cnc(-c3ccccc3)cc12` [SB-642124] here?
A: 9%

Q: `CCc1ccc(-c2ccc3c(c2)-c2c(cnn2C)S(=O)(=O)N3C)cc1` was tested. Which “%Inh” value did it give?
A: 0%

Q: `O=C(Nc1n[nH]c2nc(-c3ccc(O)cc3)ccc12)C1CC1` [SB-710363] was tested. Which “%Inh” value did it give?
A: 79%

Q: Which “%Inh” value does the source give for `CC(=O)N1CCN(c2ccc(Nc3nccc(-c4sc(C(C)C)nc4-c4cccc(NS(=O)(=O)c5cccc(Cl)c5)c4)n3)cn2)CC1` [GSK1660437] here?
A: 0%
